Data: PubChem BioAssay (Tox21)
Inconclusive results are not listed. Where a call stands in place of a potency, no number is given. Activity calls are given as the source filed them. Calls come from the whole dose curve.

Experiment: cAMP Responsive Elements (CRE) small molecule agonists, cell-based qHTS assay (AID 1963590)
Details: CRE-bla HEK293T, beta-lactamase FRET ratio, 3 h; series mostly up to 92.4 µM
Source text: U.S. Tox21 Program National Center for Advancing Translational Sciences [NCATS] Division of Preclinical Innovation [DPI] U.S. Environmental Protection Agency [EPA] National Institutes of Environmental Health Sciences [NIEHS] National Toxicology Program [NTP] U.S. Food and Drug Administration [FDA] Tox21 Assay Overview: CREB (cyclic-AMP Responsive Element Binding Protein) is a cellular transcription factor. It binds to certain DNA sequences called cAMP Responsive Elements (CRE) and regulates the transcription of the genes. […] This cell line can be used to find agonists/antagonists of the cyclic AMP signaling pathway. The activation of the report gene under culture conditions can be detected by fluorescence intensity. This cell line has been used to screen the Tox21 10K compound library to identify agonists that induce oxidative stress.
Tox21 Assay Protocol Summary: CRE-bla Hek 293T cells were suspended in assay medium (DMEM containing 10% dialyzed FBS, 0.1 mM NEAA, 1 mM sodium pyruvate and 25 mM HEPES) and dispensed at 2,000 cells/5 uL /well into 1536-well black wall/clear bottom plates using a Multidrop Combi (ThermoFisher Scientific, Waltham, MA) dispenser. After the assay plates were incubated at 37 C/5% CO2 for 18 hrs, 23 nL of compounds dissolved in DMSO, positive controls or DMSO only was transferred to the assay plate by a pintool workstation (Kalypsys, San Diego, CA). After the plates were incubated at 37 C/5% CO2 for 3 hrs, 1 uL of LiveBLAzer B/G FRET substrate (Invitrogen, Carlsbad, CA) was added to each well using Bioraptr Flying Reagent Dispenser (FRD, Aurora Discovery, San Diego, CA). The plates were incubated at room temperature for 2 h.
With `NCCOCCO` the Potency was “inactive”.
For `CS(=O)(=O)OCCCCOS(C)(=O)=O`, the Potency was “inactive”.
For `CCn1c2ccccc2c2cc(N)ccc21`, the Potency was “inactive”.
With `Cc1cccc(O)c1C` the Potency was “inactive”.
For `COc1ccc(NC(C)=O)cc1N`, the Potency was “inactive”.
In the case of `C#CC1(O)CC[C@H]2[C@@H]3CCC4=CCCC[C@@H]4[C@H]3CC[C@@]21C` (stereo not given in full), the Potency is reported as “inactive”.
In the case of `NS(=O)(=O)O`, the Potency is reported as “inactive”.
For `ClC/C=C/CCl`, the Potency was “inactive”.
In the case of `O=C(O)Cc1ccccc1Nc1c(Cl)cccc1Cl`, the Potency is reported as “inactive”.
For `CCCCCCCCCCO`, the Potency was “inactive”.
In the case of `CCCCC(CC)COC(=O)C(C#N)=C(c1ccccc1)c1ccccc1` (stereo not given), the Potency is reported as “inactive”.
In the case of `CC(=O)c1ccc(O)cc1`, the Potency is reported as “inactive”.
With `CC1(C)S[C@@H]2[C@H](NC(=O)[C@H](N)c3ccccc3)C(=O)N2[C@H]1C(=O)O` the Potency was “inactive”.
For `CC(C)[N+](C)(CCOC(=O)C1c2ccccc2Oc2ccccc21)C(C)C`, the Potency was “inactive”.
For `Nc1nc2ncc(CNc3ccc(C(=O)N[C@@H](CCC(=O)O)C(=O)O)cc3)nc2c(=O)[nH]1`, the Potency was “inactive”.
With `O=CCCCC=O` the Potency was “inactive”.
In the case of `CC(=O)OCC(=O)[C@@]12N=C(C)O[C@@H]1C[C@H]1[C@@H]3CCC4=CC(=O)C=C[C@]4(C)[C@H]3[C@@H](O)C[C@@]12C`, the Potency is reported as “inactive”.
In the case of `Cc1ccc(C)c(O)c1`, the Potency is reported as “inactive”.
With `C=Cc1ccc(C)cc1` the Potency was “inactive”.
With `CC(C)CC(C)CC(O)CC(C)C` (stereo not given) the Potency was “inactive”.
In the case of `CC(=O)C(C)C`, the Potency is reported as “inactive”.
For `CC1=CC[C@H]2C[C@@H]1C2(C)C`, the Potency was “inactive”.
With `CSc1ccc(Cl)cc1` the Potency was “inactive”.
With `CC(O)COCC(C)O` (stereo not given) the Potency was “inactive”.
With `CCCCC(CC)COC(=O)/C=C\C(=O)OCC(CC)CCCC` (stereo not given) the Potency was “inactive”.
With `C=CC[N+](C)(C)CC=C` the Potency was “inactive”.
For `O=C1NC(=O)c2ccccc21`, the Potency was “inactive”.
For `O=C(Cl)c1cccc(C(=O)Cl)c1`, the Potency was “inactive”.
In the case of `Cc1c(N(C)C)c(=O)n(-c2ccccc2)n1C`, the Potency is reported as “inactive”.
In the case of `O=C(O)CN(CC(=O)O)CC(=O)O`, the Potency is reported as “inactive”.
For `C1COCCN1`, the Potency was “inactive”.
With `CCCCCCOCCO` the Potency was “inactive”.
With `CCCCCCCCCCCCCC(=O)O` the Potency was “inactive”.
With `CCCCCCCCCCCCc1ccccc1` the Potency was “inactive”.
In the case of `CC(=O)Nc1ccccc1`, the Potency is reported as “inactive”.
With `CCCCC/C(C=O)=C\c1ccccc1` the Potency was “inactive”.
With `CCCCCNCCCCC` the Potency was “inactive”.
With `NC1CCCCC1` the Potency was “inactive”.
With `Cc1cc(=O)n(-c2ccccc2)n1C` the Potency was “inactive”.
For `CC[Si](OC(C)=O)(OC(C)=O)OC(C)=O`, the Potency was “inactive”.
